In the supplement of paper PMC3334620:
Over roughly 33,000 sequences, “E-score (-0.5 to 0.5)” has its median near -0.012; the highest 2% begin near 0.27. Many of the other results were omitted from the sample, so the highest values are more common in it than they were.

What follows are sequences tested against T1, Vhr1 (UniProt P40522) (assay: PBM E-score (8-mer binding enrichment) (E-score (-0.5 to 0.5)); higher = stronger / more preferred TF binding). Details: protein concentration: 200 nM; construct: GST-full length.
T1 sequence: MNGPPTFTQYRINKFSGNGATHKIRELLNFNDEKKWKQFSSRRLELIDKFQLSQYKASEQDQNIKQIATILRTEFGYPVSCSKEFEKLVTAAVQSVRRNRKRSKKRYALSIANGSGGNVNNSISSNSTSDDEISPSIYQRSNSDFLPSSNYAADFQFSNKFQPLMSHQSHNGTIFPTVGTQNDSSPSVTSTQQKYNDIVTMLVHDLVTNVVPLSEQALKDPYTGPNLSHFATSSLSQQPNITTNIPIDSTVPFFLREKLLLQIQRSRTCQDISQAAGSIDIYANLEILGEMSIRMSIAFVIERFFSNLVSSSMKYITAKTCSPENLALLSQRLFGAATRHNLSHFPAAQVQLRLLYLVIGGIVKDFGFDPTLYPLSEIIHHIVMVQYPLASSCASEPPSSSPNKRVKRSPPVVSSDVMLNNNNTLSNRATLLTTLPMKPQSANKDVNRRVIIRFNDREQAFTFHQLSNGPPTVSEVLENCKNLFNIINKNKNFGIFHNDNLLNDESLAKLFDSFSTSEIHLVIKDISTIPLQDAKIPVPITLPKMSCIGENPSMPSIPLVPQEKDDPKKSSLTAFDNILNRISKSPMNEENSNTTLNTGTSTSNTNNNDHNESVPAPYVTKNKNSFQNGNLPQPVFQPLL
Method in brief: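 The E-score, a modified Wilcoxon-Mann-Whitney statistic, was computed by the Universal PBM Analysis Suite for every ungapped eight-base word pooled with its reverse complement. Scans behind it were normalised with masliner after bound GST-tagged yeast transcription factors were detected with fluorescent anti-GST. The proteins, at about 100-200 nM, had been applied to universal all-10-mer Agilent arrays made double-stranded by primer extension.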

| Sequence | PBM E-score |
| --- | --- |
| GTTGAAAC | -0.0891 |
| CGTCATTA | -0.122 |
| AACACCGA | 0.108 |
| CCCGCCCG | 0.259 |
| ATGATTTG | 0.172 |
| ATTAGTCC | 0.122 |
| CATACCCC | 0.105 |
| CGGTTGAC | -0.0106 |
| AAGTAACA | 0.0225 |
| GGCGCTAC | -0.192 |
| ACTATGAG | 0.181 |
| ACTAATCG | 0.251 |
| GAAATTTA | -0.157 |
| CCGAGAGC | -0.0932 |
| AAGATTAC | -0.0671 |
| CCACACCA | 0.141 |
| AGTCGACG | 0.278 |
| ATCAATGC | 0.0623 |
| ACATCTAC | 0.155 |
| CGGACTCC | 0.2 |
| GACTCAGA | 0.308 |
| AAAGTCAT | 0.256 |

| Sequence | PBM E-score |
| --- | --- |
| CATCTGGA | 0.0944 |
| CATGGTAA | -0.0174 |
| CCATGAGA | 0.191 |
| CAGAGTCC | 0.0441 |
| CTGATACA | 0.0817 |
| TGAGTCAA | 0.419 |
| CCATCGAG | 0.0908 |
| ATGGGCTG | 0.198 |
| GGTCTGAC | 0.226 |
| AGTCGCTA | 0.174 |
| ACATAGTA | 0.188 |
| AATCATCG | 0.334 |
| CTCACCAA | 0.265 |
| GCAGTGGC | 0.0117 |
| ATAATCAT | 0.389 |
| ATAGTGTC | 0.13 |
| AAGTCCGA | -0.205 |
| AGTGTACG | 0.163 |
| ACTACCAT | 0.278 |
| ATACTCAC | 0.17 |
| AAGCACTA | -0.0763 |
| ACCTGACT | 0.374 |

| Sequence | PBM E-score |
| --- | --- |
| CAGACTAC | 0.136 |
| GCTGAGCC | 0.28 |
| GACTACAC | 0.315 |
| TATATTCA | 0.0779 |
| AACACAGG | 0.0235 |
| ACCCCACC | 0.385 |
| GCAGCAAC | 0.126 |
| GTCACACA | 0.303 |
| CTAGGTTC | -0.0959 |
| CATAATCC | 0.105 |
| CTAGTCGC | 0.0967 |
| AGCGAGTG | 0.192 |
| CATCATGG | 0.152 |
| TCTCATCA | -0.131 |
| CGGACTAA | 0.102 |
| AACCCACT | 0.246 |
| CACGCGTC | 0.275 |
| TACGATGA | 0.11 |
| ACCGAGTG | 0.13 |
| CGTGGGAG | 0.0618 |
| ATGGGTCA | 0.263 |
| CACCCACC | 0.317 |

| Sequence | PBM E-score |
| --- | --- |
| CTCACCGA | 0.183 |
| ATGCTTGA | 0.0306 |
| CGAATCTC | -0.0376 |
| CATTAGTC | 0.257 |
| AGTCAGAG | 0.386 |
| ACAGTTCA | 0.0273 |
| CAGTCGGC | 0.0497 |
| CCCAATCG | -0.00353 |
| ATAGATGC | -0.0668 |
| GATTGACA | 0.0916 |
| AACGAGCA | -0.0591 |
| ATCCATAC | 0.0581 |
| AGTCAGCA | 0.346 |
| CGTGACTA | 0.419 |
| AACCCATT | 0.0791 |
| GAGGATAA | 0.0571 |
| AGCCAGTG | 0.00862 |
| ACTGGGGA | -0.0871 |
| AATATATG | 0.19 |
| CAACTCAC | 0.263 |
| TCGACTAA | 0.207 |
| AATCATGA | 0.331 |

| Sequence | PBM E-score |
| --- | --- |
| CCTGATTA | 0.158 |
| AGTCGCCA | 0.233 |
| ATTCGGTG | 0.106 |
| TCATATGA | 0.381 |
| CCTCATTC | -0.0181 |
| CAACATGG | 0.0395 |
| ACGAGTCA | 0.43 |
| CTAGCAAA | 0.00326 |
| AGGTATGA | 0.163 |
| ATACTATC | 0.128 |
| CGGAGTAA | 0.0314 |
| CCTCACAG | 0.0151 |
| CCTCCCCA | 0.28 |
| ACCCACTC | 0.282 |
| AGTGACAA | 0.0325 |
| CATGAGGC | -0.159 |
| ACGTCAGA | -0.0949 |
| CTGACCCA | 0.0712 |
| CGCGCGCC | 0.228 |
| CGTCATCA | 0.0722 |
| AATAGTCT | -0.0519 |
| ATAGTCCC | 0.0218 |
